Compound activity: PubChem, The Scripps Research Institute Molecular Screening Center
In the library only some 1.1% were active in any assay of this set; here they are far more common.
GalR3 antag: antagonists of human GalR3; O60755; HEK293 GalR3-CNG cAMP membrane potential fluorescence; galR3 body fused to GalR1 C-terminus; inhibition, % at 3 µM; hit rate 0.44% among 360,000; AID 651719;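 active = inhibition above the screen-wide average plus 3 SD, cut at about 13% in these data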;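 note: forskolin and galanin both at EC90 stimulate the cells; cAMP rise reported by CNG channel membrane potential dye signal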
Target sequence (O60755 1-299 limits assumed): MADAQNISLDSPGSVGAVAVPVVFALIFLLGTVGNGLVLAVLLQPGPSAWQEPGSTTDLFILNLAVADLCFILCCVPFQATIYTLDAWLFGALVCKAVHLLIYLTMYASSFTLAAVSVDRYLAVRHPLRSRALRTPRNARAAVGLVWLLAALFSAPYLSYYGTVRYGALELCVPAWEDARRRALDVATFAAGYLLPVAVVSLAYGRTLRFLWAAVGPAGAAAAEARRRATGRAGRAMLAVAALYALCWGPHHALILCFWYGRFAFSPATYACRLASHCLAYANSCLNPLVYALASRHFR
NR2F2 inh: inhibitors of human COUP-TFII (NR2F2). HEK293T NGFI-A luciferase reporter, luminescence. inhibition, % at 8.6 µM. AID 686940. hit rate 0.7% among 370,000. P24468;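 active = inhibition above a per-plate cutoff, mean inhibition of test wells between control levels plus 3 SD, cut at about 38% in these data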;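 note: cells cotransfected with COUP-TFII expression vector driving the NGFI-A reporter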
SRC3 inh: inhibits human SRC3 coactivator. inhibition, % at 3.6 µM. HEK293 GAL4-SRC3 luciferase reporter, luminescence. AID 588352. Q9Y6Q9. hit rate 0.17% among 360,000;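 active = inhibition above a per-campaign cutoff, the mean of all compounds plus 3 SD, cut at about 60% in these data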;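 note: higher means less SRC3-driven luciferase light from the GAL4 reporter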
LRH-1 inv ag: suppresses constitutive activity of human LRH-1; inhibition, % at 3.6 µM; HEK293T StAR-luciferase reporter, LRH-1 transfected, 24 h; AID 602396; hit rate 0.13% among 360,000; O00482;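 active = inhibition above the mean inhibition of all tested compounds plus 3 SD, cut at about 73% in these data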
SRC2 inh: human SRC2 (NCOA2) inhibition; Q15596; HEK293 GAL4-SRC2 luciferase reporter, luminescence; inhibition, % at 9 µM; hit rate 0.17% among 370,000; AID 651957;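 active = inhibition above the mean inhibition of all tested compounds plus 3 SD, set per campaign, cut at about 52% in these data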
NCOA1 inh: inhibitors of human steroid receptor coactivator 1 (SRC1); Q15788; HEK293 GAL4-SRC1 luciferase reporter, luminescence; inhibition, % at 3.6 µM; hit rate 0.12% among 360,000; AID 588354;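 active = inhibition above the campaign mean plus 3 SD, with each screening campaign given its own cutoff, cut at about 60% in these data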
GalR3 antag conf: confirmation of human galanin receptor 3 antagonists; hit rate 59% among 1,600; shares compounds with GalR3 antag; HEK293 GalR3 CNG cAMP biosensor, membrane potential fluorescence; galR3 fused to GalR1 carboxy tail; challenged with forskolin and galanin at EC90; inhibition, % at 3 µM;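 active = inhibition above the primary screen's cutoff, the mean inhibition of all screened compounds plus 3 SD, cut at about 13% in these data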
CNG parental: acts as nonspecific agonist in parental HEK-CNG cells | shares compounds with GalR3 antag | HEK293-CNG parental cells, cAMP membrane potential fluorescence; normalised: DMSO wells 0%, forskolin wells 100% | activation, % at 3 µM | hit rate 10% among 1,600 | AID 652268; in the data active = activation above about 1.3%
Numbers stand for hits; . = inactive; / = no result shown.

SMILES	GalR3 antag	NR2F2 inh	SRC3 inh	LRH-1 inv ag	SRC2 inh	NCOA1 inh	GalR3 antag conf	CNG parental
CCOc1cc2c(cc1OC)C(NC(=O)c1ccco1)CC2=O (stereo not drawn)	17	.	.	.	.	.	.	.
O=C(Nc1ccc2c(c1)OCCO2)C1CCC1	.	.	.	.	.	.	/	/
COc1ccc(S(=O)(=O)NCc2ccccn2)cc1	14.6	.	.	.	.	.	19.8	.
CCNC(=O)NC(=O)C(C)Oc1ccc(C(=O)OC)cc1 (stereo not drawn)	20	.	.	.	.	.	.	.
O=C(CN(Cc1cccs1)C(=O)CSc1nnc(COc2ccccc2)o1)NC1CCCCC1	13	.	.	.	.	.	.	.
O=C(CNc1ccccc1F)Nc1cc(S(=O)(=O)N2CCCCC2)ccc1Cl	.	.	.	.	.	.	/	/
Cc1cccc(C)c1NC(=O)COC(=O)c1c2c(nc3ccccc13)/C(=C\c1ccc3c(c1)OCO3)CCC2	/	.	.	.	.	.	.	.
COc1ccc(CC(=O)Nc2cccc(S(=O)(=O)N3CCCCCC3)c2)cc1OC	104.5	78.8	.	.	.	.	99.2	.
CC(C)CN1C(=O)[C@@]2(CC(=O)N(C)C2c2ccccc2)c2cc(-n3cc(CCc4ccccc4)nn3)ccc21 (stereo partly drawn)	/	.	/	/	.	/	/	/
CCOc1cc(C2NC(=O)NC(C)=C2C(=O)OCc2ccccc2)ccc1O (stereo not drawn)	13	.	.	.	.	.	15	.
CCOC(=O)Cn1cc(CN2CCS(=O)(=O)N(Cc3ccc(OC)cc3)C(C(=O)OC)C2)nn1 (stereo not drawn)	/	.	/	/	.	/	/	/
COc1ccc(OCCOC(=O)c2[nH]c(C)c(C(C)=O)c2C)cc1	16	.	.	.	.	.	.	.
COc1ccc(S(=O)(=O)NCc2ccco2)cc1-c1nnc2c3ccccc3c(C)nn12	28	.	.	.	.	.	15	.
CN(Cc1c(F)cccc1Cl)C(=O)c1cccc(S(=O)(=O)N2CCN(Cc3ccccc3)CC2)c1	.	.	.	.	.	.	/	/
O=C1/C(=C/c2cccc([N+](=O)[O-])c2)CCc2ccccc21	16	.	.	.	.	.	.	.
COC(=O)C1CN(Cc2cn(Cc3ccc(OC)cc3)nn2)CCS(=O)(=O)N1Cc1ccc(F)cc1 (stereo not drawn)	/	.	/	/	.	/	/	/
Cc1onc(-c2ccccc2Cl)c1C(=O)Nc1ccccc1	.	.	.	.	.	.	/	/
C[C@@H]1CCN(C2CC2)S(=O)(=O)c2ccc(N3CCC[C@@H]3CO)cc2O1	/	.	/	/	.	/	/	/
O=C(N[C@H]1CCCc2c1cnn2-c1ccc(F)cc1F)c1ccccn1	/	.	/	/	/	/	/	/
COCCCN1C(=O)[C@H](CC(=O)NCC2CCCCC2)[C@]2(C(=O)OC)CCCCC=C12	/	.	/	/	.	/	/	/
O=C(CN1C(=O)CCSc2ccccc21)Nc1ccc(F)cc1F	/	.	/	/	.	/	/	/
c1nc(NCC2CCCCO2)c2cc(-c3ccc4c(c3)OCO4)ccc2n1 (stereo not drawn)	/	.	/	/	/	/	/	/
CCOC(=O)c1cnc(-n2nc(C)cc2C)nc1Nc1ccc(OC)cc1	.	.	.	.	.	.	/	/
COc1ccc(C=O)c2[nH]c3c(Cl)ncnc3c12	14	.	.	.	.	.	29	.
COC(=O)C(C)Sc1nc2c(c(=O)n(C)c(=O)n2C)n1CCC(C)C (stereo not drawn)	.	.	.	.	.	.	/	/
CC(C)C(C#CC1CC1)NCc1ccc2c(c1)OCO2 (stereo not drawn)	/	.	/	/	.	/	/	/
COCCOC(=O)N(C)C[C@@H]1OCCCC[C@H](C)Oc2ccc(NC(=O)Nc3ccccc3)cc2C(=O)N([C@@H](C)CO)C[C@H]1C	/	.	/	/	/	/	/	/
